In PubChem BioAssay:
Values without a mark were called inactive. The list shows a part of the results. Activity calls are given as the source filed them. Unless noted, no stated cut-off is given here; in the data, active means inhibition above about 36%; inactive means the rest.

Legend:
[1] = StAR promoter reporter inhibitors, counter-screen for LRH-1 inverse agonist project, cell-based, luminescence, high throughput (AID 651611; in the data active means inhibition above about 28%); conditions: StAR promoter luciferase reporter counterscreen, at 3.6 µM, active compounds read high
[2] = target: Nuclear receptor subfamily 5 group A member 2 (Homo sapiens) (UniProt O00482); test: LRH-1 (NR5A2) inverse agonists, retest, confirmation, cell-based, luminescence (AID 651613; in the data active means inhibition above about 42%;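 further: HEK293T cells co-transfected with LRH-1 and StAR promoter luciferase reporter; 0% = vehicle wells and 100% = parental cells lacking receptor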); conditions: cell-based LRH-1 luciferase reporter, inverse agonism; at 3.6 µM; active compounds read high
[3] = target: Steroidogenic factor 1 (Homo sapiens) (UniProt Q13285); test: SF1 (NR5A1) inverse agonists, counter-screen for LRH-1 inverse agonist project, cell-based, luminescence, high throughput (AID 651614; in the data active means inhibition above about 44%;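 further: cells cotransfected with StAR promoter reporter and SF1 expression vector; 0% = vehicle on cells with receptor and 100% = vehicle on cells lacking receptor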); conditions: cell-based SF1 luciferase reporter, at 3.6 µM, active compounds read high
[4] = VP16 transactivation reporter inhibitors, counter-screen for LRH-1 inverse agonist project, cell-based, luminescence, high throughput (AID 651615; in the data active means inhibition above about 33%); conditions: Gal4-VP16 luciferase reporter cells, at 3.6 µM, active compounds read high
[5] = tested on: transactivating tegument protein VP16 (Human herpesvirus 1); test: VP16 transactivation reporter inhibitors, counter-screen for SRC2 inhibitor project, cell-based, luminescence, single concentration (AID 652007); conditions: cell-based VP16 transactivation luciferase reporter, at 8.9 µM, active compounds read high
[6] = target: Nuclear receptor coactivator 2 (Homo sapiens) (UniProt Q15596); test: SRC2 coactivator transcriptional activity inhibitors, confirmation, cell-based, luminescence, HEK293, triplicate (AID 652008;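 active means mean inhibition above 46.5%, the solvent-only control mean plus 3 SD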;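 further: 0% = DMSO-treated cells and 100% = Gossypol at 36 µM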); conditions: HEK293 GAL4-SRC2 luciferase reporter, at 8.9 µM, active compounds read high
[7] = growth loss of phage-infected RecBCD+ E. coli, confirmation, RecBCD inhibitor project, absorbance, E. coli V66, T4 gene 2 phage (AID 651982;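 active means mean inhibition over triplicates exceeding the hit threshold derived in the original primary screen, cut at about 11% in these data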); conditions: E. coli V66 + T4 2- phage, growth OD; at 11.9 µM; active compounds read high
[8] = E. coli viability inhibition, counter-screen for RecBCD inhibitor project, absorbance, high throughput (AID 651983; in the data active means inhibition above about 20%;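 further: E. coli strain V66 grown with compound alone and no phage infection; 0% = bacteria with DMSO vehicle only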); conditions: absorbance (OD) growth, at 11.9 µM, active compounds read high
[9] = growth loss of phage-infected AddAB-carrying E. coli, confirmation, counter-screen for RecBCD inhibitor project, absorbance, E. coli V3065, T4 phage (AID 651984;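 active means mean inhibition above the solvent-only control wells' mean plus 3 SD, cut at about 22% in these data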;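 further: higher means less bacterial growth from phage killing when AddAB is blocked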); conditions: E. coli expressing H. pylori AddAB + T4 phage, OD growth; at 11.9 µM; active compounds read high; gene 2 mutant T4, recBCD-deleted host

Chain of Nuclear receptor coactivator 2 (Homo sapiens) (Q15596 whole entry, looked up, the tested form may be a part): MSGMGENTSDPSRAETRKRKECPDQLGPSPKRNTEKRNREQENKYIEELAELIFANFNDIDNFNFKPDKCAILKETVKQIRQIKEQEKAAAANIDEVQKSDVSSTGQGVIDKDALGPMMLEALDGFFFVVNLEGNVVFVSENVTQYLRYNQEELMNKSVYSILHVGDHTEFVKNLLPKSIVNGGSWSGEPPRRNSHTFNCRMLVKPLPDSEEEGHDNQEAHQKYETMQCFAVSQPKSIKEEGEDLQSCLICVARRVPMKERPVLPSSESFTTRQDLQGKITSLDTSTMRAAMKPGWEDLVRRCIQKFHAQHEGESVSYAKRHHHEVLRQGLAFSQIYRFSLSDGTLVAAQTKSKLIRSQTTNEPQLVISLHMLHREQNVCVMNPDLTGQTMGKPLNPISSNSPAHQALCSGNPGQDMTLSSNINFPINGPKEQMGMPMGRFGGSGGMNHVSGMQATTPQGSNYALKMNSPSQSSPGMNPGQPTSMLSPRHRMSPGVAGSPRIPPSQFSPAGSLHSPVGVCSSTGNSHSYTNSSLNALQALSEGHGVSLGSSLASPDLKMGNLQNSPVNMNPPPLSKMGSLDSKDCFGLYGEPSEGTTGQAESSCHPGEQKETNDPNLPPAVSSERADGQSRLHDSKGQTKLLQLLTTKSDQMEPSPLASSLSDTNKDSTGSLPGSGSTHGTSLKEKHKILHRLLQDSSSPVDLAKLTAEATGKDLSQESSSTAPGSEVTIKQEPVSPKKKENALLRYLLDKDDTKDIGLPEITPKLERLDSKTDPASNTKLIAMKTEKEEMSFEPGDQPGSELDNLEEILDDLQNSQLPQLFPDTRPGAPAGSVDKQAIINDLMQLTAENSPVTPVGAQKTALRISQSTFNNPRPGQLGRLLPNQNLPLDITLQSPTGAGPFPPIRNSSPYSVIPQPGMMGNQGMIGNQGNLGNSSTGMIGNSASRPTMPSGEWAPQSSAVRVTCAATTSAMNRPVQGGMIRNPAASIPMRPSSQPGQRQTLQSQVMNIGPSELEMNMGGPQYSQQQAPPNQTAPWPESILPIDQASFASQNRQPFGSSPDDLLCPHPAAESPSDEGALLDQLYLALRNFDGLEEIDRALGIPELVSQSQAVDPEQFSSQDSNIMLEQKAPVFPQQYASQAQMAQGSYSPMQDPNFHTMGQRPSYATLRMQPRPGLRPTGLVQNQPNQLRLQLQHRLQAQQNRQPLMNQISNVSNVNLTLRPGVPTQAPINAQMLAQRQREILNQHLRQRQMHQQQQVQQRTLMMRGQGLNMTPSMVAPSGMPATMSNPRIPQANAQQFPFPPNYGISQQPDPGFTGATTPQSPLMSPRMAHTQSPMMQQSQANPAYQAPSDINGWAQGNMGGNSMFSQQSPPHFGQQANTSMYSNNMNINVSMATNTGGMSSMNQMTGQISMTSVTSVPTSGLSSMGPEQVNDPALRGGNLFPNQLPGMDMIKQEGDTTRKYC
Chain of Steroidogenic factor 1 (Homo sapiens) (Q13285 whole entry, looked up, the tested form may be a part): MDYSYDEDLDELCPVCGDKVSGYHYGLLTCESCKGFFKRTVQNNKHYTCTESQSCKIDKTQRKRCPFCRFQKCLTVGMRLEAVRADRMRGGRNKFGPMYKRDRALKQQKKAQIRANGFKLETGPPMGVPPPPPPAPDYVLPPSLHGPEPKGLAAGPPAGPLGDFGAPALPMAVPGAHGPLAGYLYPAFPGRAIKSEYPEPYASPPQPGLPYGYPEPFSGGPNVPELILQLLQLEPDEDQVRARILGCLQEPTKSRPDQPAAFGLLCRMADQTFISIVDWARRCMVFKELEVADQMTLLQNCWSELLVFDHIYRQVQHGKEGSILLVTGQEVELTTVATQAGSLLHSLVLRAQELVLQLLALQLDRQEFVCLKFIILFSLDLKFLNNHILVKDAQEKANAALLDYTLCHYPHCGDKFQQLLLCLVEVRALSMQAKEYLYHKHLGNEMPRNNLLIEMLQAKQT
Chain of Nuclear receptor subfamily 5 group A member 2 (Homo sapiens) (O00482 whole entry, looked up): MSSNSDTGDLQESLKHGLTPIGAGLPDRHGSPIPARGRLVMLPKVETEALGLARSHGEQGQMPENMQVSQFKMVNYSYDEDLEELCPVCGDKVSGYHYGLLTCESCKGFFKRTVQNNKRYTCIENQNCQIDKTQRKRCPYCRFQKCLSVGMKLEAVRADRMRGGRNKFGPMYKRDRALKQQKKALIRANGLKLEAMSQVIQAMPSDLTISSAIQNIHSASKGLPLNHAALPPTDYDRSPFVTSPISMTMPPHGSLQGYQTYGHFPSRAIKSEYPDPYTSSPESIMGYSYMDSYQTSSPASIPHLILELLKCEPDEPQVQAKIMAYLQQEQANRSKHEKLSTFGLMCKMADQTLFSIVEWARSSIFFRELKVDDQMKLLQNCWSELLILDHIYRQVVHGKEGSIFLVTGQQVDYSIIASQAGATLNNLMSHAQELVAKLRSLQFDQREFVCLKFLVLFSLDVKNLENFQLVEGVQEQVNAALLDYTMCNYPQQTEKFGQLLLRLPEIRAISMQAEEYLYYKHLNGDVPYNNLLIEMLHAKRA

Question: What does the source list for `C=CC(=O)N1C/C(=C/c2ccccc2)C(=O)/C(=C\c2ccccc2)C1`?
Answer: inhibition [1]: -2.93%; inhibition [2]: 71.8% (active); inhibition [3]: 77.5% (active); inhibition [4]: 62.2% (active); inhibition [5]: 88.6% (active); inhibition [6]: 65.3% (active)

Question: Which inhibition [1] does the source give for `Cc1cc(C)c(C#N)c(Sc2nc(C)c([N+](=O)[O-])c(C)c2C#N)n1` here?
Answer: 3.51%

Question: And the inhibition [2]?
Answer: 10.9%

Question: What about the inhibition [3] of the same compound?
Answer: 9.59%

Question: And the inhibition [4]?
Answer: 20.6%

Question: And the inhibition [5]?
Answer: 12.9%

Question: What about the inhibition [6] of the same compound?
Answer: 25.4%

Question: What does the source list for `c1ccc2c(c1)CCN(c1ncnc3c1[nH]c1ccccc13)C2`?
Answer: inhibition [1]: 25.5%; inhibition [2]: 68.5% (active); inhibition [3]: 69.5% (active); inhibition [4]: 58.2% (active); inhibition [5]: 25.4%; inhibition [6]: 40.2%

Question: With `COc1ccc(NS(=O)(=O)c2ccc3c(c2)OCCO3)cc1OC` as the compound, how does the inhibition [1] read?
Answer: 10.4%

Question: And the inhibition [2]?
Answer: 69.7% (active)

Question: And the inhibition [3]?
Answer: 67.5% (active)

Question: And the inhibition [4]?
Answer: 35.5% (active)

Question: What about the inhibition [5] of the same compound?
Answer: 10.1%

Question: And the inhibition [6]?
Answer: 27.8%

Question: Which inhibition [1] does the source give for `CC(=O)NC(c1cccc([N+](=O)[O-])c1)c1ccc2cccnc2c1O` (stereo unspecified) here?
Answer: 85.6% (active)

Question: And the inhibition [2]?
Answer: 100% (active)

Question: And the inhibition [3]?
Answer: 91.2% (active)

Question: What about the inhibition [4] of the same compound?
Answer: 83.9% (active)

Question: What about the inhibition [5] of the same compound?
Answer: 0.91%

Question: And the inhibition [6]?
Answer: 31.1%

Question: What does the source list for `CC1C/C(=C/c2ccncc2)C(=O)/C(=C/c2ccncc2)C1` (stereo unspecified)?
Answer: inhibition [1]: 17.3%; inhibition [2]: 73.6% (active); inhibition [3]: 84.2% (active); inhibition [4]: 72.9% (active); inhibition [5]: 93.7% (active); inhibition [6]: 90.8% (active)

Question: With `CC(=O)c1c(C)[nH]c(C(=O)COc2cc(C)ccc2C(C)C)c1C` as the compound, how does the inhibition [1] read?
Answer: 21.1%

Question: And the inhibition [2]?
Answer: 53.5% (active)

Question: And the inhibition [3]?
Answer: 71% (active)

Question: What about the inhibition [4] of the same compound?
Answer: 50.3% (active)

Question: What about the inhibition [5] of the same compound?
Answer: 17.3%

Question: What about the inhibition [6] of the same compound?
Answer: 43%

Question: For `CCCCCc1c(CC)ncn1CCc1ccccc1OC`, which inhibition [1] is on record?
Answer: -2.24%

Question: What about the inhibition [2] of the same compound?
Answer: 23.2%

Question: What about the inhibition [3] of the same compound?
Answer: 25.2%

Question: What about the inhibition [4] of the same compound?
Answer: 31.8% (active)

Question: And the inhibition [5]?
Answer: 2.9%

Question: What about the inhibition [6] of the same compound?
Answer: 1.53%

Question: With `COc1ccc(-c2cc(-c3nc4ccccn4c3NCc3ccccc3)ccc2OC)cc1` as the compound, how does the inhibition [1] read?
Answer: 95.2% (active)

Question: What about the inhibition [2] of the same compound?
Answer: 109% (active)

Question: And the inhibition [3]?
Answer: 97.3% (active)

Question: And the inhibition [4]?
Answer: 98.7% (active)

Question: What about the inhibition [5] of the same compound?
Answer: 96.8% (active)

Question: What about the inhibition [6] of the same compound?
Answer: 98.3% (active)

Question: Which results are given for `COc1ccc(NC(=O)/C(Cl)=C(/Cl)S(=O)Cc2ccccc2)cn1` (stereo unspecified)?
Answer: inhibition [1]: 56.1% (active); inhibition [2]: 87.8% (active); inhibition [3]: 78.2% (active); inhibition [4]: 94.5% (active); inhibition [5]: 95.8% (active); inhibition [6]: 100% (active)

Question: Which results are given for `CC1=C(CO)C(=O)OC([C@@H](C)C2CC[C@H]3C4C[C@H]5O[C@]56[C@@H](O)C=CC(=O)[C@]6(C)C4CC[C@]23C)C1` (stereo partly specified)?
Answer: inhibition [1]: 67.7% (active); inhibition [2]: 66.2% (active); inhibition [3]: 79.8% (active); inhibition [4]: 79.6% (active); inhibition [5]: 53.8% (active); inhibition [6]: 41.6%

Question: What does the source list for `O=C(CCCc1ccccc1)c1ccc2c(c1)OCCO2`?
Answer: inhibition [1]: 62.5% (active); inhibition [2]: 7.99%; inhibition [3]: 55.9% (active); inhibition [4]: 26.2%; inhibition [5]: 54.7% (active); inhibition [6]: 73.9% (active)

Question: For `O=C(CSc1ncccc1C(=O)O)Nc1ccc2c(c1)OCCO2`, which inhibition [1] is on record?
Answer: 4.26%

Question: And the inhibition [2]?
Answer: 11.1%

Question: And the inhibition [3]?
Answer: 16.6%

Question: What about the inhibition [4] of the same compound?
Answer: 0.17%

Question: And the inhibition [5]?
Answer: -2.25%

Question: And the inhibition [6]?
Answer: -11.1%

Question: For `CCN(CC)CCC(=O)N1C/C(=C/c2ccccc2)C(=O)/C(=C\c2ccccc2)C1`, which inhibition [1] is on record?
Answer: 57.8% (active)

Question: What about the inhibition [2] of the same compound?
Answer: 84.4% (active)

Question: What about the inhibition [3] of the same compound?
Answer: 86.8% (active)

Question: And the inhibition [4]?
Answer: 76.2% (active)

Question: And the inhibition [5]?
Answer: 84.8% (active)

Question: What about the inhibition [6] of the same compound?
Answer: 23.6%

Question: With `N#Cc1cccc(C=C(C(=O)c2ccccc2)c2ccccc2)c1` as the compound, how does the inhibition [1] read?
Answer: 18.6%

Question: What about the inhibition [2] of the same compound?
Answer: 28.9%

Question: What about the inhibition [3] of the same compound?
Answer: 36.9%

Question: What about the inhibition [4] of the same compound?
Answer: 32.6% (active)

Question: And the inhibition [5]?
Answer: 23%

Question: And the inhibition [6]?
Answer: 62.2% (active)

Question: For `S=C(NCC1COc2ccccc2O1)Nc1ccc(Br)cc1` (stereo unspecified), which inhibition [7] is on record?
Answer: 4.21%

Question: And the inhibition [8]?
Answer: 5.21%

Question: What about the inhibition [9] of the same compound?
Answer: 6.67%

Question: Which inhibition [5] does the source give for `CN(C)c1ccnc2sc(C(N)=O)c(N)c12` here?
Answer: -0.64%

Question: For `CNC(=O)c1cc(Oc2ccc(NC(=O)Nc3ccc(Cl)c(C(F)(F)F)c3)cc2)ccn1`, which inhibition [2] is on record?
Answer: 63.7% (active)

Question: And the inhibition [3]?
Answer: 69% (active)

Question: What about the inhibition [5] of the same compound?
Answer: 29.9%

Question: What about the inhibition [6] of the same compound?
Answer: 58.7% (active)

Question: Which inhibition [7] does the source give for `C=CCNC(=O)CSc1nc2sc(C)c(C)c2c(=O)[nH]1` here?
Answer: -1.59%

Question: What about the inhibition [8] of the same compound?
Answer: -0.91%

Question: What about the inhibition [9] of the same compound?
Answer: -2.04%

Question: Which results are given for `CCN1CCN(C(=O)N[C@@H](C(=O)N[C@@H]2C(=O)N3C(C(=O)O)=C(CSc4nnnn4C)CS[C@H]23)c2ccc(O)cc2)C(=O)C1=O`?
Answer: inhibition [7]: 99.8% (active); inhibition [8]: 101% (active); inhibition [9]: 3.42%

Question: For `CN(C)C(=O)c1cccc(COc2ccc(N3C(N)=NC(N)=NC3(C)C)cc2Cl)c1`, which inhibition [2] is on record?
Answer: 42.1% (active)

Question: And the inhibition [3]?
Answer: 39.9%
